Assay outcomes: PubChem, National Center for Advancing Translational Sciences (NCATS)
Mito fusion yeast: blocks mitochondrial division or promotes mitochondrial fusion; Potency, µM (highest dose often 46.1 µM), actives largely listed as activators; 320,000 compounds, 0.23% hits; AID 485298; S. cerevisiae fusion-defective mutant growth rescue, CellTiterGlo 48 h; further: nearly all actives have a fitted effect of over 45% in size
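Compounds are tested for their ability to restore growth of mitochondrial fusion-defective yeast strains at non-permissive 37C in YPEG medium over 48 hours. Viability is quantified by luciferase luminescence.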
S-ASM inh: human S-ASM enzyme inhibition. 340,000 compounds, 0.006% hits. AID 504937. Potency, µM (series often up to 57.5 µM), most hits filed as inhibitors. P17405. placental ASM, HMU-PC fluorogenic substrate, 60 min
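Steps: dispense placental human ASM, pin compound, wait 10 min at room temperature, add HMU-PC0 substrate at 9 uM final, incubate 60 min at 37 °C, add stop solution raising pH to 10, read fluorescence.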
IDH1 R132H inh: blocks human mutant IDH1 R132H enzyme; IDH1-R132H enzyme, NADPH consumption, diaphorase/resazurin fluorescence; Potency, µM (titrated, usually from 76.6 µM), hits mostly inhibitors; 390,000 compounds, 0.093% hits; further: nearly all actives have a fitted effect of over 65% in size
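IDH1-R132H (0.5 ug/mL) preincubated 30 min with compound, then NADPH (0.016 mM) and alpha-KG (2 mM) added; 80 min at RT, pH 7.5. Remaining NADPH coupled via diaphorase/resazurin to fluorescence (540/590 nm); concentration-response curves normalized to no-enzyme control.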
LDHA inh: blocks human lactate dehydrogenase A; purified LDHA, NADH/diaphorase-resazurin fluorescence; hits give low values; activity change, % (values are at about 110 or 230 µM); 480,000 compounds, 0.15% hits; in the data active means activity change below about -30%; inconclusive means mostly about -25% to -30%
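Enzyme activity of human lactate dehydrogenase 5 (2 nM; 0.06 mM NADH, 0.2 mM pyruvate, 5 min, RT) is measured via a resazurin/diaphorase fluorescence readout of residual NADH.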
ClpP mod: qHTS Assay for Activators of ClpP | purified B. subtilis ClpP, FRET peptide cleavage, 20 min | Potency, µM (top dose mostly 57.5 µM) | 340,000 compounds, 1.9% hits | AID 651965, 2013; active means well fitted falling curve with a large enough effect; inconclusive means small, poorly fitted or top-dose-only effect; inactive means no such curve, though single readings can be large or run the other way; further: the source files actives as falling curves though it sought activators and does not explain the sign; nearly all actives have a fitted effect of over 65% in size
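Purified B. subtilis ClpP, 10 microg/mL final in Tris/HCl pH8 with KCl, BSA, glycerol and Tween-20, cleaved an Abz/nitrotyrosine-quenched decapeptide. Fluorescence (ex 320, em 430) was read at 0 and 20 min at room temperature. Delta was normalized to 5.8 microM ADEP and DMSO/no-enzyme controls.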
RGS4 inhibitor: blocks human RGS4-accelerated GTP hydrolysis; P49798; Transcreener GDP fluorescence polarization, RGS4-accelerated GTP hydrolysis; Potency, µM (series often up to 114 µM), actives largely listed as inhibitors; 390,000 compounds, 0.039% hits; AID 504845; further: nearly all actives have a fitted effect of over 75% in size
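MLSMR compounds (23 nl, pin-transferred) preincubated 10 min at room temperature with a 500nM (2x) first reagent, then RGS4 at 900nM (2x) plus Transcreener GDP mix added; fluorescence polarization (620/688 nm) read before and after 90 min at 30 °C.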
Hits are given with their value; [ ] = remark or other dose. The entries come from a sample that favours hits as a whole. Unless noted, the call rests on the fitted dose curve; in most records, active means well fitted curve in the direction sought with a large enough effect; inconclusive means small, poorly fitted or top-dose-only effect, or another doubt; inactive means no such curve, though single readings can be large; an effect the other way counts as inactive or inconclusive.

How did Cc1ccc(C)c(Cn2c(N3CCN(CC(C)C)CC3)nc3c2c(=O)[nH]c(=O)n3C)c1 do in these assays?
LDHA inh: inactive

How did O=C(c1cnc(N2CCCCC2)c2ccccc12)N1CCN(c2cccc(Cl)c2)CC1 do in these assays?
IDH1 R132H inh: inactive; LDHA inh: inactive; ClpP mod: 28µM; RGS4 inhibitor: inactive

What do the screens show for `COc1ccc(-c2c(C)c3ccc(OS(=O)(=O)c4ccccc4)cc3oc2=O)cc1OC`?
LDHA inh: inactive

Results for O=c1ccc2ccc(O)c(O)c2o1 ?
Mito fusion yeast: 23µM; RGS4 inhibitor: inconclusive

What do the screens show for `CCOc1ccc(NC(=O)c2oc3ccccc3c2NC(=O)COc2cccc(OC)c2)cc1`?
IDH1 R132H inh: inactive; LDHA inh: inactive; ClpP mod: inactive; RGS4 inhibitor: inactive

How did COc1ccccc1C(=O)NC(=O)Nc1ccc(-c2cc(C(F)(F)F)nn2-c2ccccc2)cc1 do in these assays?
LDHA inh: inactive; ClpP mod: inactive; RGS4 inhibitor: inactive

What do the screens show for `O=C(NC(NC(=O)C(c1ccccc1)c1ccccc1)c1ccccc1)C(c1ccccc1)c1ccccc1`?
LDHA inh: inactive

What do the screens show for `CCOC(=O)C1=C(O)C(=O)NC(c2ccccc2)=C(OC2CCCCC2)C1`?
Mito fusion yeast: 10µM; S-ASM inh: inactive; IDH1 R132H inh: inactive; LDHA inh: inactive; ClpP mod: inactive; RGS4 inhibitor: inactive

Results for Cc1ccc(C23CC4CC(CC(C(=O)NC(C)(C)CO)(C4)C2)C3)cc1 ?
LDHA inh: inactive

Results for Cc1ccc(Cl)cc1N1CCN(C(=O)CCS(=O)(=O)c2cccc3nonc23)CC1 ?
Mito fusion yeast: 14µM; IDH1 R132H inh: inactive; LDHA inh: inactive; ClpP mod: inactive; RGS4 inhibitor: inactive

What do the screens show for `N#Cc1c(N)c(C#N)c(-c2ccc(O)cc2)c2c1CCCC2`?
Mito fusion yeast: inactive; S-ASM inh: inactive; IDH1 R132H inh: inactive; LDHA inh: inactive; ClpP mod: 22µM; RGS4 inhibitor: inactive

What do the screens show for `CCn1cc(CNC(=O)c2cc(-c3ccc(C)c(C)c3)nc3ccccc23)c(C)n1`?
IDH1 R132H inh: inactive; LDHA inh: inactive; ClpP mod: inconclusive; RGS4 inhibitor: inactive

What do the screens show for `CC(C)c1cc(NCCN2CCOCC2)n2c(nc3ccccc32)c1C#N`?
S-ASM inh: inactive; IDH1 R132H inh: inactive; LDHA inh: inactive; ClpP mod: inactive; RGS4 inhibitor: inactive[11.4 µM]

How did Cc1ccc(Nc2n[nH]c(C)c2[N+](=O)[O-])c(C)c1 do in these assays?
Mito fusion yeast: 10µM; S-ASM inh: inactive; IDH1 R132H inh: inactive; LDHA inh: inactive; ClpP mod: inactive; RGS4 inhibitor: inactive

How did O=C(O)c1nnn(-c2cccc(F)c2)c1C(F)(F)F do in these assays?
LDHA inh: inactive

What do the screens show for `Cc1c(NC(=O)c2cccc(-c3cc4ccccc4oc3=O)c2)cccc1-c1nc2ncccc2o1`?
Mito fusion yeast: inactive; S-ASM inh: inactive; IDH1 R132H inh: inactive; LDHA inh: inactive; ClpP mod: 22µM; RGS4 inhibitor: inactive

How did COc1cc2c(cc1NC(=O)Nc1ccc(C)cc1)oc1ccccc12 do in these assays?
Mito fusion yeast: inactive; S-ASM inh: inactive; IDH1 R132H inh: inactive; LDHA inh: inactive; ClpP mod: 35µM; RGS4 inhibitor: inactive

What do the screens show for `COc1cccc(-c2nc(SCC(=O)NCC3CCCO3)c(-c3ccc(Cl)cc3)[nH]2)c1` (stereo not given)?
IDH1 R132H inh: inactive; LDHA inh: inactive; ClpP mod: 25µM; RGS4 inhibitor: inactive

What do the screens show for `O=C(Cc1cccs1)NC1(C(=O)NC2CCCC2)CCCCC1`?
Mito fusion yeast: inactive; S-ASM inh: inactive; IDH1 R132H inh: inactive; LDHA inh: inactive; ClpP mod: 25µM; RGS4 inhibitor: inactive

What do the screens show for `CC(C(=O)NCCO)c1ccc2c(c1)[nH]c1ccc(Cl)cc12` (stereo not given)?
LDHA inh: inactive

How did Cc1ccsc1/C=N/N=C1c2ccccc2-c2ccccc21 do in these assays?
LDHA inh: inactive

Results for N[C@@H](Cc1cc(I)c(Oc2cc(I)c(O)c(I)c2)c(I)c1)C(=O)O ?
S-ASM inh: inactive; IDH1 R132H inh: inactive; LDHA inh: inactive; ClpP mod: inactive; RGS4 inhibitor: inactive

How did O=C(NC12CC3CC(CC(C3)C1)C2)C1CCN(S(=O)(=O)Cc2ccccc2)CC1 do in these assays?
LDHA inh: inactive

How did Cc1ccc(-c2nc(CC(=O)NCc3ccccc3F)cs2)o1 do in these assays?
LDHA inh: inactive

What do the screens show for `Cc1cc(C)c2[nH]c(-c3ccccc3)c(-c3ccccc3)c2c1`?
LDHA inh: inactive

How did O=C1NCCc2c1[nH]c1ccccc21 do in these assays?
Mito fusion yeast: inactive; S-ASM inh: inactive; IDH1 R132H inh: inactive; LDHA inh: inactive; ClpP mod: 25µM; RGS4 inhibitor: inactive

Results for COc1ccccc1Nc1nc(-c2ccc3c(c2)CCC(=O)N3)cs1 ?
LDHA inh: -31

Results for CN1CCN(C(=O)Cn2c(-c3ccccc3)cc3ccccc32)CC1 ?
LDHA inh: inactive

What do the screens show for `COc1ccccc1-c1nc(SCc2cc(=O)n3c4c(sc3n2)CCCC4)n[nH]1`?
LDHA inh: -33

Results for CCOc1ccc(C(=O)NCC(=O)OCC(=O)Nc2ccc(C)c(S(=O)(=O)N(C)C)c2)cc1 ?
Mito fusion yeast: inactive; S-ASM inh: inactive; IDH1 R132H inh: inactive; LDHA inh: -31.4; RGS4 inhibitor: inactive

Results for Cc1cccc(NC(=O)N2CCCC2C(=O)NCc2cccs2)c1 (stereo not given) ?
Mito fusion yeast: inactive; S-ASM inh: inactive; IDH1 R132H inh: inactive; LDHA inh: inactive; ClpP mod: 18µM; RGS4 inhibitor: inactive

Results for Cc1cccc2c1NC(=O)C21CC(=O)Nc2c1cnn2-c1ccccc1 (stereo not given) ?
LDHA inh: inactive

How did CC(=O)Nc1c(C)noc1/C=C\c1ccc(C)c(S(=O)(=O)Nc2ccc(C(C)C)cc2)c1 do in these assays?
LDHA inh: inactive
